Bioassay records as filed in PubChem.
AmpC inh detg – inhibitors of E. coli AmpC beta-lactamase with detergent; AmpC hydrolysis of nitrocefin, absorbance 480 nm, 0.01% Triton; Potency, µM (doses to about 114 µM), for the others: at the highest dose activity change, negative = inhibition, hits mostly inhibitors; 370,000 tested, 0.041% active;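 also: 0% = no-compound wells and -100% = no-enzyme wells; nearly all actives have a fitted effect of over 25% in size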
Target sequence (P00811 whole entry, looked up): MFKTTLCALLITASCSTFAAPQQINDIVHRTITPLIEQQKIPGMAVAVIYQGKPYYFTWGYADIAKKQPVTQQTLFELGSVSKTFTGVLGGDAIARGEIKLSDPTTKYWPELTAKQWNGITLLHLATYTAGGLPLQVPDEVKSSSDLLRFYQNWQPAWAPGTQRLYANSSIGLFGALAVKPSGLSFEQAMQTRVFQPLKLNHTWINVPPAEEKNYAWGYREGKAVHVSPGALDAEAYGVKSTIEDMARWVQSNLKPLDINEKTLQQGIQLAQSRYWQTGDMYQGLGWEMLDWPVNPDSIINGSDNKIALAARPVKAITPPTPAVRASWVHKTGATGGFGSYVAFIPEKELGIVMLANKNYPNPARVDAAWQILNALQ
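AmpC (5.3 nM in the dispensed reagent) in 20 mM phosphate pH 7.0 with 0.01% (detergent screen) or 0.0001% Triton X-100 was preincubated with compounds for 15 min at room temperature. Nitrocefin was then added from an 800 uM solution, and hydrolysis was followed at 480 nm.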
AmpC inh no detg – AmpC beta-lactamase inhibition without detergent. AID 485341. P00811. AmpC nitrocefin hydrolysis, absorbance 480 nm, 0.0001% Triton. Potency, µM (top dose mostly 57.1 µM), without a hit: at the highest dose activity change, negative = inhibition, most hits filed as inhibitors. 330,000 tested, 0.52% active;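 also: plate controls were no compound for no effect and no enzyme for full effect; nearly all actives have a fitted effect of over 20% in size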
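AmpC (5.3 nM in the dispensed reagent) in 20 mM phosphate pH 7.0 with 0.01% (detergent screen) or 0.0001% Triton X-100 was preincubated with compounds for 15 min at room temperature. Nitrocefin was then added from an 800 uM solution, and hydrolysis was followed at 480 nm.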
Sm TGR block – S. mansoni TGR enzyme inhibition. Q962Y6. 360,000 tested, 3% active. purified TGR, DTNB reduction, TNB absorbance 405 nm. AID 485364. Potency, µM (top dose mostly 114 µM), for inactives: at the highest dose activity change, negative = inhibition, most hits filed as inhibitors; also: % is scaled to controls: 0 for no effect and ±100 for the full control effect; nearly all actives have a fitted effect of over 60% in size
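Kinetic colorimetric format: TGR-catalysed, NADPH-driven DTNB reduction monitored via TNB absorbance. Enzyme dispensed at 20 nM; compound exposure 15 min at room temperature before reaction start.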
Tb PYK inh – blocks Trypanosoma brucei pyruvate kinase | Q57TT1 | TbPYK enzyme, Kinase-Glo Plus ATP luminescence, 45 min | Potency, µM (titrated, usually from 76.8 µM), inactives show at the top dose activity, negative = inhibition, actives largely listed as inhibitors | 410,000 tested, 0.12% active | AID 624173; also: % is scaled to controls: 0 for no effect and ±100 for the full control effect; nearly all actives have a fitted effect of over 50% in size
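Luminescent Kinase-Glo Plus end-point after 45 min room-temperature reaction of T. brucei pyruvate kinase started with 130 uM ADP (final). Buffer TEA 50 mM pH 7.2 with KCl, MgCl2, BSA, Tween-20; titration-based qHTS with fitted concentration-effect curves.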
SARS PLP yeast – inhibitors of SARS-CoV papain-like protease in yeast. S. cerevisiae expressing SARS-CoV PLpro, growth rescue. Potency, µM (top dose mostly 32.9 µM), without a hit: at the top dose activity, positive = growth rescue, hits mostly activators. 330,000 tested, 0.19% active; calls by dose curve; also: 0% is about no effect; nearly all actives have a fitted effect of over 55% in size
RE007 growth inh – less growth of the S. pombe RE007 Vpr strain. S. pombe RE007 Vpr strain, BacTiter-Glo ATP luminescence, 24 h. Potency, µM (titrated, usually from 92.2 µM), without a hit: at the top dose activity change, negative = less growth, hits mostly inhibitors. 360,000 tested, 0.21% active; active = well fitted falling curve with a large enough effect; inconclusive = small, poorly fitted or top-dose-only effect; inactive = no such curve, though single readings can be large or run the other way; also: % is scaled to controls: 0 for no effect and ±100 for the full control effect; nearly all actives have a fitted effect of over 50% in size
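Fission yeast strain RE007, carrying one chromosomally integrated HIV-1 vpr copy, was seeded at OD 0.01 in PMG+AL medium with 23 nL pinned compound. After 24 h at 30 °C and 99% humidity, viability was read by BacTiter-Glo luminescence.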
* hit, by the source's call; ? = inconclusive; · = no result shown; [ ] = dose if it differs, or a comment. An excerpt weighted towards active compounds, which were near 3.3% of everything screened. Unless noted, calls follow the shape of the dose curve; as a rule, active = well fitted curve in the direction sought with a large enough effect; inconclusive = small, poorly fitted or top-dose-only effect, or another doubt; inactive = no such curve, though single readings can be large; an effect the other way counts as inactive or inconclusive. Potency is read from the fitted curve at half-maximal effect.

SMILES | AmpC inh detg | AmpC inh no detg | Sm TGR block | Tb PYK inh | SARS PLP yeast | RE007 growth inh
O=C(N/N=C/c1ccccc1)c1ccc(N2CCOCC2)c([N+](=O)[O-])c1 | -4% | ? | 1% | 5% | 21% | 9%
Cc1ccc(SC(=O)COc2ccccc2C)cc1 | 0% | -21% | 11µM* | 2% | -3% | -24%
Cc1oc(-c2ccc(C(=O)NCc3ccccc3)cc2)nc1CN1CCc2ccccc21 | 8% | · | 0% | -5% | · | ·
O=C(Oc1c(-c2ccccc2Cl)oc2ccccc2c1=O)c1ccc(Cl)cc1 | -6% | 18µM* | -13% | -1% | -6% | 1%
Cc1ccccc1CNC(=O)c1ccc(CN2CC(=O)N3CCCCC3C2=O)cc1 (stereo not given) | -1% | · | -5% | -4% | · | ·
CN(C)[C@@H]1C(=O)C(C(N)=O)=C(O)[C@@]2(O)C(=O)C3=C(O)c4c(O)cccc4[C@@](C)(O)[C@H]3[C@H](O)[C@@H]12 | ? | -23% | 8.9µM* | -15% | 13% | 9%[18.4 µM]
CCCC(=O)NC1=C(Cl)C(=O)c2ccccc2C1=O | · | · | · | ? | · | 7.1µM*
O=S(=O)(Nc1ccc(O)c2ccccc12)c1ccc(Br)cc1 | -3% | 11µM* | 20µM* | · | -9% | ·
O=C(Nc1ccc(S(=O)(=O)Nc2nccs2)cc1)c1ccc(F)c(S(=O)(=O)N2CCOCC2)c1 | ? | 7.9µM* | 1% | 3% | 0% | 13%
COc1ccccc1NS(=O)(=O)c1cccc(C(=O)N2CCN(C/C=C/c3ccccc3)CC2)c1 | -1% | 204% | -19% | -4% | -5% | -10%
COc1ccc(NC(=O)CSc2nc(O)cc(=O)n2-c2ccccc2)cc1 | 9% | -21% | 3% | 0% | 1% | 2%
N#CC(=C1CCCC1)c1nc(-c2ccccc2O)cs1 | -1% | ? | 25µM* | -28% | -9% | -3%
O=C1Nc2c(c(=O)[nH]c(=O)n2-c2ccc(Cl)cc2)C1(NS(=O)(=O)c1ccccc1)C(F)(F)F (stereo not given) | 25% | · | -2% | -1% | · | ·
CC1(C)CC(=O)C2=C(C1)OC(N)=C(C#N)C2c1ccccc1[N+](=O)[O-] (stereo not given) | 0% | -24% | 22µM* | -9% | 0% | -2%
CSc1ccccc1C(=O)C1CCCN(C(=O)c2cc(C(C)C)no2)C1 (stereo not given) | -12% | 56% | 22µM* | -3% | -6% | -22%
COc1ccc(C2=NC(C)(C)N(CC(=O)Nc3ccc(F)c(F)c3)C2=O)cc1 | 16% | · | 5% | 4% | · | ·
Cn1cccc1Cc1nnc(SCC(=O)Nc2ccc(F)cc2)n1-c1ccc(F)cc1 | -5% | 16% | ? | -6% | 10% | 1%
COc1ccc(C)cc1NC(=O)CN(c1cc(C(F)(F)F)ccc1Cl)S(C)(=O)=O | -1% | · | 1% | 4% | · | ·
CC1CCC/C(=C\Nc2ccc(O)cc2)C1=O (stereo not given) | ? | -25% | 40µM* | -26% | 7% | 4%
O=C(Nc1cccc(Cl)c1)Nc1nnc(-c2ccncc2)s1 | ? | 16µM* | 0% | -8% | 7% | -3%
CCCCS(=O)(=O)N1CN(S(=O)(=O)CCCC)C2NC(=O)NC21 (stereo not given) | 2% | 11% | 35µM* | 12% | 27% | 18%
Cc1ccc2nsnc2c1NS(=O)(=O)c1c(C)ccc2nsnc12 | -11% | -42% | ? | -2% | -10% | -12%
O=C1CS/C(=N/N=C/c2ccco2)N1Cc1ccc(F)cc1 | 2% | -33% | 25µM* | -3% | 0% | -4%
CCCc1cc(=O)[nH]c2nnc(SCC(=O)Nc3ccc(NC(C)=O)cc3)n12 | -12% | -1% | 0% | 0% | · | -11%
O=c1oc2ccccc2c(N2CCCCC2)c1CN1CCCC1 | ? | -14% | -14% | -3% | 6% | -12%
SMILES | AmpC inh detg | AmpC inh no detg | Sm TGR block | Tb PYK inh | SARS PLP yeast | RE007 growth inh
CN1C[C@H]2c3ccccc3Oc3ccc(Cl)cc3[C@@H]2C1 | · | · | · | 5% | · | ·
O=C(O)C1=C[C@H](c2cccs2)C[C@H](OCc2ccc(CO)cc2)O1 | 1% | -22% | 35µM* | -5% | -5% | -3%
COc1cc(-c2nc(CN3CCN(C(=O)c4ccco4)CC3)c(C)o2)ccc1F | 7% | 160% | -34% | 1% | 0% | -1%
COc1nccnc1NS(=O)(=O)c1ccc(NC(=S)NC(=O)c2ccccc2F)cc1 | ? | -21% | ? | 2% | -3% | -15%
CCc1ccccc1NC(=O)CCS(=O)(=O)c1ccc(Br)cc1 | -7% | -16% | -22% | -7% | 2% | 16%
CC(C)CCOc1ccc(Oc2nc(N(C)C)nc(N(C)C)n2)nn1 | 4% | · | -2% | 1% | · | ·
O=C(NCCc1ccc(Cl)cc1)c1c2c(nc3ccccc13)C(=O)N(C1CCCCC1)C2 | 12% | · | -5% | 3% | · | ·
CCCc1cc(=O)[nH]c2nnc(SCC(=O)NC3CCCC3)n12 | ? | 18µM* | 1% | ? | -1% | 7%
Oc1ccc(CNc2ccccc2)c2cccnc12 | ? | -50% | 0.25µM* | 2% | 10µM* | -15%
CCc1ccc(S(=O)(=O)/N=C2/C=C(Sc3ncn[nH]3)C(=O)c3ccccc32)cc1 | -7% | 20µM* | 0.32µM* | ? | -64% | ?
O=C1OC(c2ccccc2)=NC12CC2c1ccc(Cl)cc1 (stereo not given) | 6% | -10% | 14µM* | -20% | -81% | 27%
O=C(c1ccc(Nc2nc3ccccc3n3nnnc23)cc1)N1CCN(c2ccc(F)cc2)CC1 | -10% | · | 4% | 5% | · | ·
C=CCOC(=O)C1=C[C@@H](c2ccc3c(c2)OCO3)C[C@@H](OCc2ccc(CO)cc2)O1 | 9% | -19% | 40µM* | 0% | -3% | -8%
O=C(Nc1ccc(S(=O)(=O)NCc2ccco2)cc1)c1ccncc1 | 1% | -12% | -5% | 3% | 1% | -4%
CCn1nc(-c2cccs2)nc2c(=O)n(C)c(=O)nc1-2 | -7% | -12% | ? | -5% | -30% | ?
CC1=C(C(N)=O)C(c2ccc(C)o2)C(C(N)=O)=C(C)N1 | 0% | -10% | 45µM* | -10% | -2% | 36%
O=C(O)C1=C[C@H](c2ccc(F)cc2)C[C@H](OCc2ccc(CO)cc2)O1 | 3% | -21% | 35µM* | 0% | -4% | -6%
C=CCOc1c(/C=N\NC(N)=O)cccc1OC | -5% | -3% | -10% | 3% | -1% | -9%
CCOc1ccc(N2C(=O)CC(Sc3nc(C)cc(C)n3)C2=O)cc1 (stereo not given) | ? | 2% | -7% | 4% | -6% | -20%
Cc1ccccc1NC(=O)c1sc2nc3c(cc2c1N)CN(Cc1ccccc1)CC3 | 15% | · | 79µM* | -3% | · | ·
